Calls of active or inactive are those of the source. How the calls were made is not given here. Numbered stars: 1 amine (or outer) side, 2 acyl side, 3 side chain; on linkers, the order of the positions; unused ones are H or OH. Bridge positions count the residues as written; N and C are the ends. Square brackets hold non-standard residues; d marks the D form. Peptide text beside a SMILES is read from it. I, II: the chains in the order shown. ξ: configuration not given here. Actinocin(9to1) = Cc1c2oc3c(C)ccc(C(=O)[*:1])c3nc-2c(C(=O)[*:2])c(N)c1=O; ξNMeV = CNC(C(=O)O)C(C)C; ξV = CC(C)C(N)C(=O)O; Sar = CNCC(=O)O
Potency means the concentration at half of the fitted maximal effect.

A short description of the test: Immunotoxin (HA22) sensitization/mitigation study. Vehicle arm (PBS) (AID 1159510). Conditions: cancer cells viability with PBS vehicle (HA22 study); series mostly up to 46.1 µM.
For `COC(=O)[C@]12CCC(C)(C)C[C@@H]1[C@@H]1C(=O)C=C3[C@@]4(C)C=C(C#N)C(=O)C(C)(C)[C@@H]4CC[C@@]3(C)[C@]1(C)CC2`, the Potency was 526 nM (active). As for `CCN(CCCO)CCCOc1ccc2c(Nc3cc(CC(=O)Nc4cccc(F)c4)[nH]n3)ncnc2c1`, the figure is 18700 nM (active); as for `Cc1c(CN2CCN(C(=O)C(C)C)CC2)sc2c(N3CCOCC3)nc(-c3cnc(N)nc3)nc12`, 93.5 nM (active). For `NC(=O)Nc1cc(-c2cccc(F)c2)sc1C(=O)N[C@H]1CCCNC1`, the Potency was 105 nM (active). To `CCN1CCN(Cc2ccc(-c3cc4c(N[C@H](C)c5ccccc5)ncnc4[nH]3)cc2)CC1` belongs 16600 nM (active); to `O=c1[nH]nc(Sc2ncc([N+](=O)[O-])s2)n1-c1ccc2c(c1)OCCO2`, 264 nM (active); to `OCCn1cc(-c2cnc3nnn(Cc4ccc5ncccc5c4)c3n2)cn1`, “inactive”. To `Nc1ccc(-c2ccc3ncc4ccc(=O)n(-c5cccc(C(F)(F)F)c5)c4c3c2)cn1` belongs 18.7 nM (active); to `COc1cc(=C2C=c3ccccc3=N2)[nH]c1=Cc1[nH]c(C)cc1C`, 187 nM (active). As for `C1Cc2[nH]nc(-c3nn[nH]n3)c2C1`, the entry is “inactive”; as for `NC(=O)Nc1cc(-c2ccc(CN3CCOCC3)c(F)c2)sc1C(=O)N[C@H]1CCCNC1`, 41.8 nM (active).

On to `COc1ccc(-c2ccc3c(N4CCOCC4)nc(N4C[C@@H](C)O[C@@H](C)C4)nc3n2)cc1CO`, for which the Potency was 1480 nM (active). As for `CN1CCN(c2cc(C(=O)Nc3ccc4c(c3)-c3c(c(C(N)=O)nn3-c3ccc(F)cc3)CC4)c(Cl)cn2)CC1`, the figure is 26400 nM (active); as for `COc1ccccc1[C@H](c1cccc2ccccc12)[C@@](C)(C#N)C(=O)N1CCC(c2cccc(C(F)(F)F)c2)CC1`, “inactive”. Regarding `CCOc1cc(C(=O)Nc2ccc(Cl)c(-c3nc4ccccc4[nH]3)c2)cc(OCC)c1OCC`, the Potency was 14800 nM (active). Regarding `O=C(O)CC/C=C\CC[C@H]1[C@@H](N2CCCCC2)[C@@H](O)C[C@@H]1OCc1ccc(-c2ccccc2)cc1`, the Potency result was “inactive”. As for `N#Cc1ccc(NC(=O)Nc2ccccc2Br)c2n[nH]nc12`, the figure is 26400 nM (active); as for `O=C(C=Cc1c(C(=O)O)[nH]c2cc(Cl)cc(Cl)c12)Nc1ccccc1`, “inactive”; as for `C[C@]12CC[C@H](O)CC1=CC[C@@H]1[C@H]2CC[C@]2(C)C(c3cccnc3)=CC[C@H]12`, 1870 nM (active).

With `CCCCOCCOc1nc(-c2ccc(C(=O)O)c(F)c2)sc1C`, the Potency is 1.7 nM [activator] (active). With `Cc1c2oc3c(C)ccc(C(=O)N[C@@H]4C(=O)NC(C(C)C)C(=O)N5CCC[C@H]5C(=O)N(C)CC(=O)N(C)C(C(C)C)C(=O)O[C@@H]4C)c3nc-2c(C(=O)N[C@@H]2C(=O)NC(C(C)C)C(=O)N3CCC[C@H]3C(=O)N(C)CC(=O)N(C)C(C(C)C)C(=O)O[C@@H]2C)c(N)c1=O` (some centres not stated) (I: T[ξV]P[Sar][ξNMeV] / II: T[ξV]P[Sar][ξNMeV]; ester I:1-I:C, II:1-II:C; linker I:N-II:N via Actinocin(9to1)), the Potency is 33.2 nM [activator] (active). As for `COc1cccc2cc(-c3nc(C4CCC(C(=O)O)CC4)n4ncnc(N)c34)[nH]c12` (configuration not stated), the figure is 6620 nM (active); as for `CCCCc1nc2cc(C=CC(=O)NO)ccc2n1CCN(CC)CC`, 118 nM (active); as for `O=C(O)c1ccc2c(c1)nc(Nc1cccc(Cl)c1)c1ccncc12`, 5260 nM (active). As for `OCCn1cc(-c2ccc3c(c2)CCC3=NO)c(-c2ccncc2)n1`, the entry is “inactive”; as for `Cc1[nH]nc2ccc(-c3cncc(OC[C@@H](N)Cc4ccccc4)c3)cc12`, 1180 nM (active). For `COCCNCCCn1c(C(=O)CF)c(-c2ccc(C)cc2)c2c(N)ncnc21`, the Potency result was “inactive”.

Consider `CC(C)CC(=O)Nc1n[nH]c2c1CN(C(=O)C1CCN(C)CC1)C2(C)C`, for which the Potency is 52.6 nM (active).

On to `c1ccc2c(-c3cnn4cc(-c5ccc(N6CCNCC6)cc5)cnc34)ccnc2c1`, for which the Potency is 14800 nM (active). To `CC(C)C[C@H](NC(=O)[C@@H](O)[C@H](N)Cc1ccccc1)C(=O)O` belongs “inactive”; to `CCC1(O)CC2CN(CCc3c([nH]c4ccccc34)[C@@](C(=O)OC)(c3cc4c(cc3OC)N(C=O)[C@H]3[C@](O)(C(=O)OC)[C@H](OC(C)=O)[C@]5(CC)C=CCN6CC[C@]43[C@@H]65)C2)C1` (some centres not stated), 1.7 nM (active).

With `CCC(=O)N[C@H]1CC[C@H](C(=O)N(C)c2ccc(-c3nc4ccccc4o3)cc2)C1`, the Potency is 7430 nM (active).
